ssDAF-12 act – S. stercoralis DAF-12 nuclear receptor activators, primary screen, cell-based, luminescence, HEK293, GRIP1 co-expression, lit1-tk-luc | Nuclear hormone receptor DAF-12 (Strongyloides stercoralis) | HEK293 ssDAF-12/GRIP1 lit1-tk-luc reporter; % of 3 µM dafachronic acid response | activation, % at 6.8 µM | 370,000 compounds, 1% hits;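 active = activation above the mean over all tested compounds plus 3 SD, cut at about 0.9% in these data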;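 also: 0% = DMSO-only wells and 100% = 3 µM delta7-dafachronic acid wells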
hcDAF12 agonist – H. contortus DAF-12 nuclear receptor activators, primary screen, cell-based, luminescence, HEK293, lit1-tk-luc reporter; HEK293 hcDAF-12 lit1-tk-luc reporter; 0% DMSO, 100% Δ7-dafachronic acid; 370,000 compounds, 1.4% hits; activation, % at 6.8 µM; AID 652067, 2013;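 active = activation above the mean of all tested compounds plus 3 SD, cut at about 5.5% in these data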;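 also: 100% = response to 3 µM Δ7-dafachronic acid high control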
hgDAF-12 ag – H. glycines DAF-12 receptor agonists, primary screen, cell-based, luminescence, HEK293, GAL4 fusion, UAS-luciferase; Nuclear hormone receptor DAF-12 (Heterodera glycines), GAL4 fusion; HEK293 GAL4-hgDAF12 UAS-luciferase reporter, agonist luminescence; normalized to butyrate control; activation, % at 6.8 µM; 370,000 compounds, 1.8% hits; AID 687014, 2013;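 active = activation above a cutoff set at the mean of all screened compounds plus 3 SD, cut at about 10% in these data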;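 also: 0% = DMSO wells and 100% = sodium butyrate wells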
DAX1 inh-1 – DAX1 (NR0B1) inhibitors, primary screen, cell-based, HEK293, Gal4-DAX1, luciferase luminescence; HEK293 Gal4-DAX1 luciferase reporter; Nuclear receptor subfamily 0 group B member 1 (Homo sapiens), P51843; 340,000 compounds, 0.99% hits; inhibition, % at 6.75 µM;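 active = inhibition above the mean over all tested compounds plus 3 SD, cut at about 4.2% in these data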;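 also: 0% = DAX1-transfected cells with DMSO and 100% = empty-vector control cells with DMSO; inhibition shows as a rise in luminescence from relieved DAX1 repression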
DAX1 inh-2 – DAX1 (NR0B1) inhibitors on StAR promoter, primary screen, cell-based, luminescence, SF-1 (NR5A1), full-length DAX-1. AID 652010, 2013. HEK293T StAR-luciferase reporter, SF-1/DAX-1 repression relief. inhibition, % at 6.8 µM. 370,000 compounds, 1.1% hits;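 active = inhibition above the mean over all tested compounds plus 3 SD, cut at about 3.6% in these data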;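 also: 0% = DAX-1 cells with DMSO and 100% = cells lacking DAX-1 with DMSO; higher inhibition means more luminescence from relief of DAX-1 repression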
Wee1 stabilizer – Wee1 degradation inhibitors, primary screen, cell-based, HeLa, Wee1K328M-luciferase, luminescence; Wee1-like protein kinase (Homo sapiens), P30291; HeLa Luc-Wee1K328M stability; 100% = proteasome inhibitor MG132 effect; reporter increase, % at 5 µM; 220,000 compounds, 1.2% hits;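 active = activation above the mean of all tested compounds plus 3 SD, set per screening run, cut at about 8.8% in these data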;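 also: cells exposed to compound for 20 h before luminescence read; 0% = DMSO alone and 100% = MG132 at 30 µM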
DAX1 inh confirm – DAX1 (NR0B1) inhibitors relieving SF-1 repression, confirmation, cell-based, luminescence, HEK293T, full-length DAX-1, SF-1 activated StAR promoter; shares compounds with DAX1 inh-2; HEK293T StAR-promoter luciferase reporter, SF-1/DAX-1 repression; inhibition, % at 6.8 µM; 2,400 compounds, 87% hits; AID 652134, 2013;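 active = inhibition above the average of every tested compound plus 3 SD, cut at about 3.8% in these data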;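 also: 0% = DAX-1 cells with DMSO and 100% = no DAX-1 control cells with DMSO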
Target sequence (P51843 whole entry, looked up): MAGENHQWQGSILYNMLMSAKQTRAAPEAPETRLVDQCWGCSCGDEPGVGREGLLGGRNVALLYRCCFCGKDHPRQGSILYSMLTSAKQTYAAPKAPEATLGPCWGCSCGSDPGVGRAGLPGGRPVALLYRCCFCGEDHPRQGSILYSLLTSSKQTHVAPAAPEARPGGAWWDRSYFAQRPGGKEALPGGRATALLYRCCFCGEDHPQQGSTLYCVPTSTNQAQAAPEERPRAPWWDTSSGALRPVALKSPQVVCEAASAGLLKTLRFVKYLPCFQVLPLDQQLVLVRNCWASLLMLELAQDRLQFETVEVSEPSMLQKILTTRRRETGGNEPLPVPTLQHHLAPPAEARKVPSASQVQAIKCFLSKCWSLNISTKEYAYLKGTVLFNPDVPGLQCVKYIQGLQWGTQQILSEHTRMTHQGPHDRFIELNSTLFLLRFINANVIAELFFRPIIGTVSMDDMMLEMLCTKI
SF1 AF2mut Luc – StAR reporter signal changes without DAX1, counter-screen for DAX1 inhibitor project, cell-based, luminescence, AF-2 mutant SF-1, transactivation; shares compounds with DAX1 inh-2; HEK293 StAR-luciferase, SF-1 AF2 mutant; inhibition, % at 6.8 µM; 2,400 compounds, 78% hits;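 active = inhibition above the mean of all tested compounds plus 3 SD, cut at about 3% in these data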;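 also: 0% = DAX-1 transfected cells with DMSO and 100% = cells without DAX-1 with DMSO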
Numbers without * were called inactive; x = no result given. This is a sample that favours compounds with a hit; in the whole collection about 4.6% have one here.

SMILES	ssDAF-12 act	hcDAF12 agonist	hgDAF-12 ag	DAX1 inh-1	DAX1 inh-2	Wee1 stabilizer	DAX1 inh confirm	SF1 AF2mut Luc
O=C(Nc1ccc2c(c1)OCO2)Nc1cnccn1	-1.4	0.1	5.7	1.8	0.2	0.2	x	x
Cc1ccccc1Nc1nc(N)nc(CSc2ccc(F)cc2)n1	0.5	5.1	11.6*	7.5*	6.7*	5.5	11.2*	4.6*
Cc1cccc(C#Cc2ccccc2)n1	-0.3	2.8	10.9*	1.0	4.9*	x	7.3*	4.9*
COc1ccc(-c2coc3cc(O)ccc3c2=O)cc1	-0.4	5.3	8.2	2.1	4.9*	x	11.0*	5.1*
Cc1ccsc1C(=O)OCC(=O)c1cc(C)n(C)c1C	-0.1	4.7	3.5	-2.5	4.8*	x	6.0*	-1.4
CC(c1ccccc1)n1cc(C(=O)N2CCCN(Cc3ccccc3)CC2)nn1 (configuration not stated)	-1.5	-0.6	-2.9	x	-1.1	x	x	x
O=C(Nc1ccc(F)cc1Cl)c1ccc2c(=O)n3c(nc2c1)CCC3	0.1	6.5*	10.5*	2.0	8.8*	x	8.6*	5.7*
CCN(CC)c1ccc(C2NC(=O)c3ccccc3N2)cc1 (configuration not stated)	1.1*	7.9*	8.9	-2.2	7.4*	x	2.7	-0.3
COCCN(C(=O)COC(=O)Cc1ccc(Cl)cc1Cl)c1c(N)n(Cc2ccccc2)c(=O)[nH]c1=O	-0.7	-0.7	1.1	0.3	-0.1	x	x	x
CCC1CCCCN1CCCNC(=O)c1ccc(N2CCOCC2)c(NS(=O)(=O)c2ccc(OC)cc2)c1 (configuration not stated)	-1.1	0.1	0.3	-0.9	0.7	-1.0	x	x
O=C(CNC(=O)c1cn2ccccc2n1)Nc1ccc(F)c(F)c1	0.2	2.4	8.7	3.1	6.2*	x	8.5*	5.7*
COc1ccc(OC)c(-c2nnc3n2N=C(c2ccc(OC)c(OC4CCOC4)c2)CS3)c1 (configuration not stated)	-1.8	-4.2	-3.0	-1.0	4.9*	x	19.4*	-9.8
COc1cc(-c2cnc3c(NC=O)cc(-c4ccc(C)cc4)cn23)cc(OC)c1OC	-0.5	-2.4	-2.6	x	11.0*	x	21.4*	-6.8
COCC(=O)Nc1ccc(-c2cn3cccnc3n2)cc1	-0.4	0.2	1.5	-0.3	0.5	-0.9	x	x
CCOC(=O)NC(=O)C(=CNc1cccc(C)c1)C(=O)NC(=O)OCC	-1.9	-0.5	-1.7	-2.1	0.2	-0.1	x	x
CC(=O)c1c(C)[nH]c(C(=O)OCc2nc3ccsc3c(=O)[nH]2)c1C	-0.1	1.4	12.0*	2.4	7.1*	x	4.7*	3.2*
O=C(CCl)NNC(=O)c1c(O)c2ccccc2[nH]c1=O	-1.4	-0.6	-5.3	-1.0	-1.3	1.9	x	x
O=C(COC(=O)CCN=C1NS(=O)(=O)c2ccccc21)NNC(=O)c1ccc(Cl)cc1	-0.6	1.9	-2.2	1.1	-1.1	x	x	x
N/C(=N\OC(=O)Cc1ccccc1[N+](=O)[O-])c1ccccn1	-1.6	-0.3	-0.2	-0.3	0.1	-0.1	x	x
Cc1ccccc1Cn1nnc(C(=O)Nc2ccc3c(c2)OCCO3)c1N	-0.1	1.1	9.6	3.8	6.2*	x	8.7*	7.4*
COc1ccccc1OCC(=O)NNC(=O)CSC(=S)N1CCCC1	0.0	0.4	-0.7	-0.8	5.1*	x	-0.7	0.0
COc1ccc(COC(=O)c2cc([N+](=O)[O-])ccc2N2CCOCC2)cc1F	-1.2	-0.7	-5.3	-1.7	4.5*	x	13.4*	-6.5
COC(=O)c1ccc2nc(-c3ccccc3)c(Cc3ccccc3OC)n2c1	0.8	2.0	2.0	x	4.8*	x	2.0	1.8
CSc1ccccc1OCc1cc(C(=O)N(C)Cc2ccc3nsnc3c2)no1	-0.1	5.3	11.4*	3.0	5.3*	x	6.5*	3.1*
C=C(CCO)C1=CCN(S(=O)C(C)(C)C)[C@H]1CCO (some centres not stated)	-0.8	-0.7	-2.7	3.5	0.1	x	x	x
SMILES	ssDAF-12 act	hcDAF12 agonist	hgDAF-12 ag	DAX1 inh-1	DAX1 inh-2	Wee1 stabilizer	DAX1 inh confirm	SF1 AF2mut Luc
COc1ccccc1-c1nnc2n1N=C(c1ccc3c(c1)OCO3)CS2	-1.2	-4.5	-2.9	x	4.7*	x	10.9*	-5.5
CCN(CC)c1ccc(/C=N/NC(=O)c2ccc3c(c2)OCCO3)cc1	-0.9	0.5	3.1	-0.2	-0.1	x	x	x
COc1ccc(NC(=O)c2ccccc2NC(=O)C2CC=CCC2C(=O)O)cc1 (configuration not stated)	0.0	3.2	11.7*	2.2	5.6*	x	4.0*	3.4*
O=C(Nc1ccc(F)cc1F)c1ccc2c(=O)n3c(nc2c1)CCC3	-0.1	3.2	12.7*	0.5	10.6*	x	7.9*	6.5*
C/C(=N\NC(=O)c1ccc(O)cc1)c1ccc(NC(=O)Cc2ccccc2)cc1	-0.3	2.2	12.1*	1.8	5.5*	x	2.8	0.9
Clc1ccc(-c2nc3ccc(Br)cn3c2Cc2ccsc2)cc1	0.6	2.5	7.8	x	5.2*	x	5.2*	2.1
Brc1c(CSc2nc3ccccc3o2)nc2ncccn12	-0.6	0.1	6.4	0.1	1.5	-0.8	x	x
N#Cc1c(NC(=O)/C=C/c2ccco2)sc2c1CCCC2	0.7	6.2*	6.1	2.2	5.1*	8.4	31.4*	-5.9
CC(=O)Nc1ccc(S(=O)(=O)Nc2nc3ccc(C)cc3s2)cc1	-0.5	0.3	3.8	-0.5	-0.4	2.5	x	x
CN1CCCC(OC(=O)c2ccc3c(c2)OCCO3)C1 (configuration not stated)	-0.1	0.7	5.8	1.9	5.4*	1.9	6.4*	3.2*
